IL-1B inflam inh = inhibitors of inflammasome signaling (IL-1 beta secretion); 360,000 compounds, 4.7% hits; AID 743279; THP-1 LPS/ATP IL-1B secretion, AlphaLISA, 16 h; hits give low values; activity change, % at 57.5 µM; in the data active means activity change below about -50%; inconclusive means mostly about -30% to -49%; further: on the % scale 0 is the no-effect control and ±100 the full control effect
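THP-1 cells pretreated 1 hr with compounds (up to 57.5 uM final), then stimulated with LPS (250 ng/mL final) plus ATP (1.25 mM final); secreted IL-1B measured by AlphaLISA after 16 hr, decreased signal indicating inhibition.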
DT40 TDP1 CPT = growth inhibition of DT40 Tdp1-/-;hTDP1 cells with camptothecin (screen for TDP1 inhibitors) | AID 686979 | Potency, µM (series often up to 46.2 µM), for inactives: at the highest dose activity change, negative = growth inhibition, hits mostly inhibitors | 420,000 compounds, 12% hits | chicken DT40 Tdp1-/-;hTDP1 cells + 20 nM CPT, ATP luminescence, 48 h; further: potency means the concentration at half of the fitted maximal effect; on the % scale 0 is the no-effect control and ±100 the full control effect; nearly all actives have a fitted effect of over 55% in size
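Cell growth measured by CellTiter-Glo luminescence after a minimum 48 h, 37 C compound exposure with 20 nM CPT in Tdp1-knockout DT40 cells stably expressing hTDP1, seeded 400/well; qHTS titration format.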
TDP1 block = inhibitors of human tyrosyl-DNA phosphodiesterase TDP1; 350,000 compounds, 0.28% hits; AID 485290; Potency, µM (doses to about 130 µM), without a hit: top-dose activity change, negative = inhibition, most hits filed as inhibitors; Q9NUW8; recombinant TDP1, AlphaScreen DNA substrate cleavage; further: potency means the concentration at half of the fitted maximal effect; on the % scale 0 is the no-effect control and ±100 the full control effect; nearly all actives have a fitted effect of over 40% in size
Target sequence (Q9NUW8 whole entry, looked up): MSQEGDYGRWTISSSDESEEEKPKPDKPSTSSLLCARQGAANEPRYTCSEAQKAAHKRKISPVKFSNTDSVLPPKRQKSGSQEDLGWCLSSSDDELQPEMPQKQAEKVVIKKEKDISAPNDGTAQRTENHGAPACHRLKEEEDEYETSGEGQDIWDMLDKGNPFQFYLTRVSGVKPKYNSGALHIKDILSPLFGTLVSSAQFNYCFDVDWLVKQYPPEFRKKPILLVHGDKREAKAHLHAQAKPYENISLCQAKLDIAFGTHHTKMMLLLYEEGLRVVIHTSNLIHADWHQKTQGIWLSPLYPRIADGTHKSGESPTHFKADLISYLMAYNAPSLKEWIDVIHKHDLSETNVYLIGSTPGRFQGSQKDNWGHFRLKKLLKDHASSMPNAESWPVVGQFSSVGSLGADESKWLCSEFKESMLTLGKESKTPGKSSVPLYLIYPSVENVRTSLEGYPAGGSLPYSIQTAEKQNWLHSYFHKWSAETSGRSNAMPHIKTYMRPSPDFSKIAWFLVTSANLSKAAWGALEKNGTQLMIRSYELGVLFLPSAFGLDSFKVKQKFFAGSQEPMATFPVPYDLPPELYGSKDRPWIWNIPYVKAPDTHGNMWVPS
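Enzyme-compound mixtures sat 15 min at room temperature, followed by a 5 min reaction with 15 nM final substrate and 10 min with AlphaScreen beads. Recombinant human Tdp1 was used at 1 nM final.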
HepG2 tox = kills HepG2 cells in TGF-b inhibitor counter-screen; HepG2 CAGA-GFP viability, ATP luminescence, 18 h; Potency, µM (titrated, usually from 46.1 µM), without a hit: at the top dose activity change, negative = cytotoxicity, actives largely listed as cytotoxic; 410,000 compounds, 0.76% hits; AID 588856; further: potency means the concentration at half of the fitted maximal effect
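CellTiter-Glo luminescence gave cytotoxicity after 18 hours at 37 degrees C. The cells were HepG2 CAGA-GFP in 1% FBS DMEM, stimulated with 500 pg/mL TGF-beta after compound addition. %Activity was normalised to no-cell wells (complete cell-killing) and DMSO (no toxicity), and curves were fitted and classified.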
TGFb inhibitor = inhibitors of TGF-b signaling. HepG2 CAGA-GFP TGF-b/SMAD3 reporter, GFP fluorescence, 18 h; TGF-beta stimulated, 500 pg/mL final. Potency, µM (highest dose often 46.1 µM), inactives show at the highest dose activity, negative = inhibition, actives largely listed as inhibitors. 410,000 compounds, 1.2% hits. AID 588855; further: potency means the concentration at half of the fitted maximal effect; on the % scale 0 is the no-effect control and ±100 the full control effect; nearly all actives have a fitted effect of over 65% in size
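Cell-based qHTS in HEPG2 carrying a CAGA-GFP Smad reporter; compounds added before 500 pg/mL final TGF-beta, 18 h incubation at 37 degrees C, GFP fluorescence quantified per cell by imaging cytometry.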
DT40 TDP1 no CPT = qHTS for Inhibitors of human tyrosyl-DNA phosphodiesterase 1 (TDP1): qHTS in cells in absence of CPT | 420,000 compounds, 15% hits | AID 686978, 2013 | DT40 Tdp1-/- hTDP1 cells, no CPT, ATP luminescence, 48 h | Potency, µM (titrated, usually from 46.2 µM), for the others: top-dose activity change, negative = growth inhibition, actives largely listed as inhibitors; further: potency means the concentration at half of the fitted maximal effect; on the % scale 0 is the no-effect control and ±100 the full control effect; nearly all actives have a fitted effect of over 55% in size
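Readout: luminescence from CellTiter-Glo after 30 min in the dark at RT. Cells: DT40 Tdp1-/- with stable hTDP1, 400/well. Exposure: compounds alone, ≥48 hr, 37 °C.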
An asterisk follows results filed as active; [ ] = dose if it differs, or a comment. Compounds with a hit are over-represented: about 19% of the library has one in this group of screens. Unless noted, the call rests on the fitted dose curve; in most records, active means well fitted curve in the direction sought with a large enough effect; inconclusive means small, poorly fitted or top-dose-only effect, or another doubt; inactive means no such curve, though single readings can be large; an effect the other way counts as inactive or inconclusive.

For COc1ccccc1C(=O)Nc1ccc(C(=O)c2ccccc2)cc1 the results were IL-1B inflam inh -30, DT40 TDP1 CPT -6%, TDP1 block -3%, HepG2 tox 0%, TGFb inhibitor 4% and DT40 TDP1 no CPT inconclusive.
Screening CCOC(=O)c1cccc(NC(=O)C2CCC(CNc3c(N4CCOCC4)c(=O)c3=O)CC2)c1 (centres undefined) returned IL-1B inflam inh -11, DT40 TDP1 CPT -3%, TDP1 block 3%, HepG2 tox -14%, TGFb inhibitor inconclusive and DT40 TDP1 no CPT -1%.
For CCOCCCN1C(=O)CN(C2CCC(C)CC2)C(=O)C1c1ccc(C)cc1 (centres undefined) the results were IL-1B inflam inh -11, DT40 TDP1 CPT inconclusive, TDP1 block 6%, HepG2 tox 13%, TGFb inhibitor -10% and DT40 TDP1 no CPT 2.3µM*.
`CCC(C)(C)n1nnnc1C(c1ccc(C)cc1)N1CCN(Cc2ccc3c(c2)OCO3)CC1` (centres undefined) gave IL-1B inflam inh -53*, DT40 TDP1 CPT 1%, TDP1 block -1%[56.1 µM], HepG2 tox -14%, TGFb inhibitor 14% and DT40 TDP1 no CPT inconclusive.
`Cc1cccc(C)c1NC(=O)/C(=C/c1ccco1)c1ccccc1` gave IL-1B inflam inh -16, DT40 TDP1 CPT 18µM*, TDP1 block 3%, HepG2 tox -7%, TGFb inhibitor 31% and DT40 TDP1 no CPT 13µM*.
`CN(CC(=O)Nc1ccc(N2CCOCC2)cc1)C(=O)c1ccc(CS(C)(=O)=O)cc1` gave IL-1B inflam inh -5, DT40 TDP1 CPT -19%, TDP1 block 0%, HepG2 tox -29%, TGFb inhibitor 2% and DT40 TDP1 no CPT inconclusive.
For CCCCn1nnnc1C1(C)CCC(=O)N1CCCn1ccnc1 (centres undefined) the results were IL-1B inflam inh -7, DT40 TDP1 CPT 21µM* and DT40 TDP1 no CPT 16µM*.
Screening COc1cccc(N2CCN(c3nc(C)c(C)c(=O)[nH]3)CC2)c1 returned IL-1B inflam inh 23, DT40 TDP1 CPT 1%, TDP1 block 3%, HepG2 tox 9%, TGFb inhibitor 8% and DT40 TDP1 no CPT -11%.
`CS(=O)(=O)Nc1cccc(-c2ccc3ncnc(N4CCOCC4)c3c2)c1` gave DT40 TDP1 CPT 4.1µM* and DT40 TDP1 no CPT 13µM*.
Screening S=C1NC[C@H](Cc2ccccc2)N1CCc1cccc2ccccc12 returned IL-1B inflam inh -6, DT40 TDP1 CPT -12%, HepG2 tox -25%, TGFb inhibitor inconclusive and DT40 TDP1 no CPT inconclusive.
Screening Nc1nc2c(F)cccc2s1 returned IL-1B inflam inh 28, DT40 TDP1 CPT -3%, TDP1 block 0%, HepG2 tox -2%, TGFb inhibitor -6% and DT40 TDP1 no CPT 2%.
CCc1ccc(Nc2n[n+](-c3ccccc3)c(-c3ccc(OC)c(Br)c3)s2)cc1 was read as IL-1B inflam inh inconclusive, DT40 TDP1 CPT 16µM*, HepG2 tox -8%, TGFb inhibitor inconclusive and DT40 TDP1 no CPT inconclusive.
CC(=O)c1ccc(S(=O)(=O)N(C)CC(=O)N2CCCCCC2)cc1 was read as IL-1B inflam inh -2, DT40 TDP1 CPT -16%, HepG2 tox 2%, TGFb inhibitor 0% and DT40 TDP1 no CPT 4%.
Screening CC(C)(C)n1nnnc1C(c1cccs1)N(Cc1cccnc1)Cc1ccccc1Cl (centres undefined) returned IL-1B inflam inh -12, DT40 TDP1 CPT inconclusive, TDP1 block 5%, HepG2 tox -32%, TGFb inhibitor 18µM* and DT40 TDP1 no CPT 18µM*.
CCOC(=O)CSc1nc2c([nH]c3ccccc32)c(=O)n1-c1ccc(OCC)cc1 was read as DT40 TDP1 CPT -27%, TDP1 block 1%, HepG2 tox -10%, TGFb inhibitor 2% and DT40 TDP1 no CPT -28%.
For CCNC(=S)Nc1nc2c(cc1C(=O)OCC)CCCC2 the results were IL-1B inflam inh 9, DT40 TDP1 CPT inconclusive, TDP1 block 2%, HepG2 tox -17%, TGFb inhibitor 12% and DT40 TDP1 no CPT inconclusive.
Cc1c(C(=O)CN2CCCC(C)(C)C2)c2ccccc2n1C was read as IL-1B inflam inh -8, DT40 TDP1 CPT -16%, HepG2 tox -22%, TGFb inhibitor -11% and DT40 TDP1 no CPT inconclusive.
`OCC1(CCc2ccccc2)CCCN(C/C=C/c2ccccc2)C1` (centres undefined) gave IL-1B inflam inh inconclusive, DT40 TDP1 CPT 7%, HepG2 tox -27%, TGFb inhibitor -13% and DT40 TDP1 no CPT inconclusive.
For Cc1c(C(=O)NCC2CCCO2)oc2ccc(Br)cc12 (centres undefined) the results were IL-1B inflam inh 5, DT40 TDP1 CPT inconclusive, HepG2 tox -6%, TGFb inhibitor -18% and DT40 TDP1 no CPT inconclusive.
Screening CC(C)CNC(=S)N1CCC(C(=O)c2ccc(Cl)cc2)CC1 returned IL-1B inflam inh -21, DT40 TDP1 CPT 10µM*, HepG2 tox 0%, TGFb inhibitor -16% and DT40 TDP1 no CPT inconclusive.
CCCC(=O)c1ccc(OC(=O)c2c(-c3ccccc3Cl)noc2C)cc1 was read as DT40 TDP1 CPT inconclusive, TDP1 block -8%, HepG2 tox -23%, TGFb inhibitor -7% and DT40 TDP1 no CPT inconclusive.
For O=C(N/N=C/C(Br)=C/c1ccccc1)c1cccnc1 the results were IL-1B inflam inh -95*, DT40 TDP1 CPT 2.6µM*, TDP1 block 5%, HepG2 tox -23%, TGFb inhibitor -30% and DT40 TDP1 no CPT 2.1µM*.
`COc1ccc2c(c1)OC[C@H]1[C@H]2N2C(=O)CN(Cc3ccc(F)cc3)C(=O)[C@@]2(C)[C@H]1c1ccccc1` gave IL-1B inflam inh -23, DT40 TDP1 CPT inconclusive, TDP1 block 2%, HepG2 tox -17%, TGFb inhibitor -6% and DT40 TDP1 no CPT inconclusive.
For Cc1cccc(C(=O)OCC(=O)c2cccc(Br)c2)c1O the results were IL-1B inflam inh -7, DT40 TDP1 CPT -6%, TDP1 block 2%, HepG2 tox -2%, TGFb inhibitor -3% and DT40 TDP1 no CPT 8%.
CCN(c1ncnc2c1cnn2-c1cc(Cl)ccc1C)C1CCCCC1 was read as DT40 TDP1 CPT 15µM*, TDP1 block 8%, HepG2 tox -33%, TGFb inhibitor inconclusive and DT40 TDP1 no CPT 15µM*.
For CCCCC(=O)/C=C/n1c(=S)oc2ccccc21 the results were IL-1B inflam inh -101*, DT40 TDP1 CPT 5.2µM*, TDP1 block 0%, HepG2 tox -58%, TGFb inhibitor 5µM* and DT40 TDP1 no CPT 4.1µM*.

Screens deposited in PubChem BioAssay by National Center for Advancing Translational Sciences (NCATS).
